The results in this text go back to ChEMBL document CHEMBL3988442, “University of Dundee, Small-Polar-MMV Screening Library” (2021).

In all, about 69,000 compounds went through this assay and about 1,000 (1.4%) showed an effect of 50% or more. For the sample, strong results were picked, then their nearest neighbours and some compounds at random.

The subject of this assay is Leishmania donovani. Kind of assay: Leishmania intramacrophage assay. The class given is functional, organism-based. On the set-up: scale not given: in the data most compounds retested in dose-response had high values.

With `CNc1cc(CNC(=O)c2ccccc2)nc(-c2ccncc2)n1`, the “Percent Effect” value (30 µM, 30.03 µM) turned out to be 35.29%.

Consider `CCS(=O)(=O)N1CCOC2(CCCN(c3ccc(C)nn3)C2)C1.O=C(O)C(F)(F)F` (configuration not stated), for which the “Percent Effect” value (30 µM, 30.03 µM) worked out at 11.03%.

Take `COc1ncccc1C(=O)N1CC[C@]2(C[C@@H](Oc3cccnc3)CO2)C1.O=C(O)C(F)(F)F.O=C(O)C(F)(F)F`: the “Percent Effect” value (30.3 µM, […]) came to 31.08%.

As to `c1ccc(Cn2cc(CNc3ncnc4c3CCNCC4)cn2)cc1`, the “Percent Effect” value (30.3 µM, […]) was determined as 13.57%.

Turning to `COc1ccc(C)cc1NC(=O)Nc1cnc(N2CCN(C)CC2)nc1`, the “Percent Effect” value (30 µM, 30.03 µM) stood at 50.02%.

For the compound `CNC(=O)c1ccnc(N2CCCC(COc3cccc(C)c3)C2)c1` (configuration not stated), the “Percent Effect” value (30.3 µM, […]) was 30.74%.

Take `Cc1nc(CN(C)C)cc(N2CCCC(COc3ccc(F)cc3)C2)n1` (configuration not stated): the “Percent Effect” value (30.3 µM, […]) is recorded as -8.427%.

As to `FC1(F)CCN(Cc2cccnc2)CC12CCN(c1ccccn1)C2.O=C(O)C(F)(F)F.O=C(O)C(F)(F)F.O=C(O)C(F)(F)F` (configuration not stated), the “Percent Effect” value (30 µM, 30.03 µM) is 38.27%.

In the case of `Cn1ccnc1C(=O)NC[C@@H]1OC[C@H]2CN(CC3CC3)CC[C@H]21.O=C(O)C(F)(F)F`, for the setting “30.3 µM, […]”, the “Percent Effect” value is 33.21%.

For the compound `O=C(C1CCCO1)N1CCC2(CC1)COCCN(Cc1cccnc1)C2.O=C(O)C(F)(F)F.O=C(O)C(F)(F)F` (configuration not stated), under “30.3 µM, […]”, the “Percent Effect” value is 54.72%.

As to `O=C(O)C(F)(F)F.O=C([C@H]1COC[C@H]2CN(CC3CCCC3)C[C@H]21)N1CCOCC1`, the “Percent Effect” value (30.3 µM, […]) was 14.74%.

`CC(C)[C@H]1CN(CCCO)C[C@@H]1NC(=O)CCC(F)(F)F`: under “30.3 µM, […]”, the “Percent Effect” value amounted to -10.59%.

On to `Cc1cnc(C(=O)N2CCCC3(CCN(c4cnn(C)c4)C3=O)C2)cn1` (configuration not stated), for which the “Percent Effect” value (30.3 µM, […]) came out at -31.28%.

Regarding `COc1ccccc1N1CCN(C(=O)CSCC2CC2)C(C)C1` (configuration not stated), where the note is “30.3 µM, […]”, the “Percent Effect” value worked out at -23.1%.

For `N#CC1(C(=O)N2CCOC(c3ccc(F)cc3)C2)CCCCC1` (configuration not stated), for the setting “30.3 µM, […]”, the “Percent Effect” value is recorded as 33.91%.

As for `CN1CC[C@@H]2[C@@H](CO[C@H]2CNC(=O)c2nccn2C)C1.O=C(O)C(F)(F)F`, the “Percent Effect” value (30.3 µM, […]) amounted to 58.2%.

Take `Cn1cc(CN2CCC(F)(F)C3(CCN(c4cccnc4)C3)C2)cn1.O=C(O)C(F)(F)F.O=C(O)C(F)(F)F` (configuration not stated): the “Percent Effect” value (30.3 µM, […]) came to 0.6501%.

Take `Cc1nnc(N2CCO[C@H]3[C@@H](OCc4ccccn4)CC[C@@H]32)s1.O=C(O)C(F)(F)F.O=C(O)C(F)(F)F`: the “Percent Effect” value (30.3 µM, […]) is -5.183%.

With `CN1[C@H]2CC[C@@H]1CN(C(=O)c1ccc(-c3ccccc3)[nH]1)CC2`, under “30.3 µM, […]”, the “Percent Effect” value is 78.84%.

Regarding `CCC(C)NC(=O)NCc1cc2n(n1)CCCN(C1CCCCC1)C2` (configuration not stated), the “Percent Effect” value (30.3 µM, […]) turned out to be 50.3%.

As for `C/N=C1/c2cc3cc(OC)ccc3n2CCN1C`, the “Percent Effect” value (30.3 µM, […]) is on record as -16.2%.

Regarding `CCN1CCN(S(=O)(=O)c2cc(Cl)c(Cl)cc2C)CC1`, the “Percent Effect” value (30 µM, 30.03 µM) worked out at 23.98%.

As for `CS(=O)(=O)N1CCO[C@@H]2CN(C(=O)N3CCCC3)CC[C@@H]2C1`, the “Percent Effect” value (30.3 µM, […]) was 57.39%.

Take `NCC(CO)Cc1ccc(C(F)(F)F)cc1` (configuration not stated): the “Percent Effect” value (30.3 µM, […]) was found to be 17.17%.

In the case of `CC1(C)CN(C(CNS(N)(=O)=O)c2ccc(Cl)cc2)CCO1` (configuration not stated), the “Percent Effect” value (30.3 µM, […]) stood at -5.286%.

As to `O=C(c1ccoc1)N1CCCCC1c1nc[nH]n1` (configuration not stated), the “Percent Effect” value (30.3 µM, […]) is listed as 24.92%.

On to `CC(=O)N1CCC2(CC1)CC(C(C)C)=NO2`, for which the “Percent Effect” value (30.3 µM, […]) turned out to be -2.802%.

Take `CCc1cc(N2CCC(NCCc3ccccc3F)CC2)nc(C)n1`: the “Percent Effect” value (30.3 µM, […]) is 63.92%.

Take `O=C(CSc1ccncc1)NC1CC(=O)N(CCc2ccccc2)C1` (configuration not stated): the “Percent Effect” value (30.3 µM, […]) was 1.719%.

Turning to `CCOC1(C)C(=O)c2ccccc2N1Nc1ccccc1C(=O)CC` (configuration not stated), under “30.3 µM, […]”, the “Percent Effect” value is on record as 19.56%.

Take `CCNC(=O)C1CCCN(c2ccc3ccc(F)cc3n2)C1` (configuration not stated): the “Percent Effect” value (30.3 µM, […]) is recorded as 4.617%.

Take `Cc1ccccc1-n1cc(CNc2ncnc3c2CCNCC3)cn1`: the “Percent Effect” value (30.3 µM, […]) is 29.71%.

Turning to `CC(C)NC(=O)N1CCC(c2nnc3n2CCNC3)CC1`, the “Percent Effect” value (30.3 µM, […]) is -10%.

Regarding `Cc1cccc(NC(=O)CNC(=O)c2ccccc2F)c1`, under “30.3 µM, […]”, the “Percent Effect” value is given as -11.93%.

Consider `Cc1sc2c(C3CCCNC3)nc(Nc3cccc(F)c3)n2c1C.Cl` (configuration not stated), for which the “Percent Effect” value (30.3 µM, […]) was 8.436%.

Consider `Cc1nc(NCCSc2ccccn2)c2c(C)noc2n1`, for which, under “30.3 µM, […]”, the “Percent Effect” value amounted to 23.02%.

`COC(=O)CCCC(=O)N(C)CC1Cc2ccccc2CN1C` (configuration not stated): the “Percent Effect” value (30.3 µM, […]) is 11.82%.

As for `C[C@@H]1CN(Cc2cccc(F)c2)C[C@]12CCN(Cc1cccnc1)C2=O.O=C(O)C(F)(F)F.O=C(O)C(F)(F)F`, where the note is “30.3 µM, […]”, the “Percent Effect” value was -0.6911%.

In the case of `Cc1cnccc1CNCc1ccc(OC23CCCN(CC2)C3)cc1` (configuration not stated), the “Percent Effect” value (30.3 µM, […]) amounted to 13.67%.

Take `CCn1nccc1CN(C)C(=O)Cn1nc(C)cc1C`: where the note is “30.3 µM, […]”, the “Percent Effect” value is reported as 19.68%.

As for `CCO[C@@H]1CO[C@@]2(CCN(Cc3ccc4c(c3)OCO4)C2)C1.O=C(O)C(F)(F)F`, the “Percent Effect” value (30.3 µM, […]) was 22.42%.

On to `COc1ccc2nnc(C(=O)NC3CCCC3)nc2c1`, for which the “Percent Effect” value (30.3 µM, […]) was 8.289%.

For the compound `CCCS(=O)(=O)N1CCC2(CC1)CN(c1ccccn1)CCO2.O=C(O)C(F)(F)F`, the “Percent Effect” value (30 µM, 30.03 µM) stood at 10.12%.

On to `CS(=O)(=O)Cc1ccc(Cl)cc1NCc1cccc(F)c1F`, for which, where the note is “30.3 µM, […]”, the “Percent Effect” value is given as 15.72%.

For the compound `CS(=O)(=O)Cc1ccc(Cl)cc1NCc1ccccc1F`, the “Percent Effect” value (30.3 µM, […]) was 17.75%.

As for `CS(=O)(=O)Cc1ccccc1NCc1cc(Cl)ccc1Cl`, the “Percent Effect” value (30.3 µM, […]) is recorded as 50.41%.

Consider `CC(O)CN1CCN(C(=O)c2ccc(N(C)C)nc2)CC1` (configuration not stated), for which the “Percent Effect” value (30 µM, 30.03 µM) turned out to be 21.97%.

As to `Cn1ncc(C(=O)N2CCCC(n3cccn3)C2)c1C1CC1` (configuration not stated), where the note is “30 µM, 30.03 µM”, the “Percent Effect” value is listed as -6.982%.

With `COc1ncccc1NC(=O)N(Cc1ccc(C)o1)C1CC1`, the “Percent Effect” value (30 µM, 30.03 µM) is listed as 53.3%.

Regarding `CCN(C(=O)Nc1cccnc1OC)C1CC1`, the “Percent Effect” value (30 µM, 30.03 µM) was 22.39%.

Consider `COc1ncccc1NC(=O)N(Cc1ccco1)C1CC1`, for which, under “30 µM”, the “Percent Effect” value came out at 6.992%.

As to `O=C1CCc2cc(OCCN3CCc4cncnc4C3)ccc2N1`, the “Percent Effect” value (30.3 µM, […]) stood at 41.19%.
